# Screens from PubChem.
# Pf Dd2 growth = Plasmodium falciparum Dd2 growth inhibition | Potency, µM (top dose mostly 28.9 µM), without a hit: top-dose activity, negative = inhibition, most hits filed as inhibitors | AID 1347417 | P. falciparum Dd2 growth, SYBR Green, 72 h | hit rate 4.3% among 120,000; active = well fitted inhibition curve with a large enough effect;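 note: plate controls were DMSO vehicle for no effect and reference drug for full effect; nearly all actives have a fitted effect of over 65% in size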
#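 Readout: SYBR Green fluorescence, 485 nm excitation, 535 nm emission, after ~16 h lysis at 37C. Before that, Dd2-infected red cells (2.5% hematocrit) grew 72 h with compound, 29 uM top final concentration.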
# Starred values were filed as active, the others as inactive; i = inactive; [ ] = dose if it differs, or a comment. Only a selection was taken, and hits are over-represented in it overall. Potency is the fitted concentration of half-maximal effect.
SMILES,Pf Dd2 growth
COCCN1CCCCCC(O)c2cc(C(=O)Nc3cc(C)ccc3OC)ccc21 (stereo not drawn),-1%
COc1cc(/C=C(\C#N)c2nc3ccc(C)cc3[nH]2)ccc1OCc1ccc(C)cc1,2.8µM*
CN[C@H](C(=O)N[C@H]1C[C@@](O)(C(=O)N[C@H](CC(C)C)C(N)=O)C[C@@H](O)[C@@H]1O)C(C)C,17%[44.1 µM]
Cc1c(CNC2CCCCCC2)c(C(=O)O)c(C)n1Cc1ccc(F)cc1,8%[5.79 µM]
COc1ccc(OCC(O)Cn2c(=N)n(CCN3CCCCC3)c3ccccc32)cc1 (stereo not drawn),7.9µM*
CCC(=O)N1CCc2cc(Br)cc(S(=O)(=O)N3CCCC(C(=O)NCc4ccc(C)cc4)C3)c21 (stereo not drawn),i
O=C(c1ccc(Cl)cc1)c1cn(Cc2ccccc2)c2cc3c(cc2c1=O)OCCO3,11µM*
N#Cc1cccc(CN2CCCC(c3nc(-c4cccnc4)no3)CCNC(=O)CC2)c1 (stereo not drawn),5µM*
CCOc1ccc(C2C=C(c3cccc(OC)c3)Nc3nnnn32)cc1 (stereo not drawn),i
O=C(CSc1nc(-c2ccccc2)no1)N1CCN(c2ccccc2)CC1,10µM*
COCc1ccc(C(=O)N2CCCN(C)C3(CCN(C)CC3)C2)o1,-14%
COc1ccccc1CC(=O)N1CCCc2ncc(C(=O)NCc3cccc(Cl)c3)cc21,i
O=C(CC1CCCN(c2cn[nH]c(=O)c2)C1)NCc1cccs1 (stereo not drawn),50%
COc1ccc(CN2CCc3nc(N4CCN(C)CC4)[nH]c(=O)c3CC2)c(OC)c1,37%[5.79 µM]
CN(C)S(=O)(=O)N1CCN(C(=O)Cn2nc3c(cc2=O)CCCC3)CC1,6%
Cc1cc(C(F)(F)F)nn1CC(=O)NC1CCc2n[nH]c(=O)n2CC1 (stereo not drawn),32%
O=C(c1n[nH]c2c1CCCC2)N1CCC2(CC1)NC(=O)N(c1ccccc1)N2,3.2µM*
CCc1nc2c(=O)n(CC(=O)NC(C)c3ccc(F)cc3)nc(C)c2s1 (stereo not drawn),i
Cc1noc(-c2cccc(OC3CN(C(=O)NC4CCCC4)C3)c2)n1,i[5.79 µM]
CC(C)CN1C(=O)c2cccn2CC1C(=O)NC1CCN(Cc2ccccc2)CC1 (stereo not drawn),-5%
O=C(c1cccs1)C1CCCN(Cc2nc(CCc3ccccc3)no2)C1 (stereo not drawn),-18%
COc1ccc(CN2CCCn3nc(C)c(-c4ccccc4Oc4ccccc4)c32)cc1O,1.3µM*
O=C(Cn1c(-c2cccs2)cc2ccccc21)N1CCN(c2ccc(Cl)cc2)CC1,8%
COCCN1Cc2[nH]nc(-c3ccc(OC)c(F)c3)c2CC1=O,11%[44.1 µM]
Cc1ncc2c(c1CNC(=O)C1CCc3ccccc3C1)CCNC2 (stereo not drawn),-10%
SMILES,Pf Dd2 growth
CN(C(=O)CN1CCOCC1)C1CCc2nn(C)c(=O)n2CC1 (stereo not drawn),24%
O=C1c2ccccc2CN1C1CCN(CC2CC2)CC1,4%[44.1 µM]
CS(=O)(=O)c1ccc(CN2CCOC[C@H]2c2ncc(-c3cccc(Cl)c3)[nH]2)cc1,i
CC1(C)C(C(=O)N2CCC3(CC2)Nc2ccccc2NC3=O)C1(C)C,-4%
O=C(c1ccccc1)N1CCn2c(nnc2C2CCNCC2)C1,5%
COCCN1C(=O)[C@@H]2C[C@@H](CN2Cc2cccc(OC)c2)Oc2ccccc21,10µM*
CCC(=O)N1CCc2cc(CNC(=O)c3ccc(C#N)cc3)ccc21,65%
CN(C)c1ccc(CN2CCC3(CC2)C(=NC2CCCCC2)NC(=O)N3c2cccnc2)cc1,7%
Cc1cc(-c2cc3c(nc2-c2ccccc2)nc(C(=O)NCCN(C)C)n3C)ccn1,-20%[44.1 µM]
CC1=C[C@@H](CN(C)CCN(C)C)[C@H](C(C)C)C[C@H]1Cc1nnc(-c2ccccc2)o1,3.5µM*
COc1ccc(CCNC(=O)CCn2c(=O)c3ccccc3n(CC(=O)Nc3cc(Cl)ccc3C)c2=O)cc1OC,i
COc1cccc(C(=O)N2CCC(C(NC(=O)c3ccc(F)cc3)C(=O)N3CCCC3)CC2)c1 (stereo not drawn),i
CCn1ccc(C(=O)N2CCC(CCOC)(NS(C)(=O)=O)CC2)n1,25%
CCCCN(C)C(=O)c1csc(N2CCN(c3ccccc3)CC2)n1,11µM*
N#Cc1ccc(S(=O)(=O)N2CCC3(CC2)CC2C(=O)NCCN2C3)cc1 (stereo not drawn),8%
Cc1c(Cl)cccc1NC(=O)CN1C(=O)NC(c2ccc(Cl)cc2)C2=C1COC2=O (stereo not drawn),-26%
CC1CCC(NC(=O)Cn2ncc3c4ccccc4n(Cc4ccc(F)cc4)c3c2=O)CC1 (stereo not drawn),-8%
COc1ccccc1CNC(=O)c1cnn(-c2ccc(F)cc2F)c1C1CCN(C(=O)OC(C)(C)C)CC1,10µM*
